High-throughput results (PubChem BioAssay)
M4 PAM: potentiates acetylcholine response at human M4 receptor. P08173. CHO-K1 hM4/Gqi5, Fluo-8 calcium fluorescence, ACh EC20; 0% = ACh EC20, 100% = maximal ACh. activation, % at 3 µM. 0.4% of 360,000 active. AID 624126;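 active = activation above its plate's cutoff, the mean activation of sample wells plus 3 SD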
Target sequence (P08173 whole entry, looked up): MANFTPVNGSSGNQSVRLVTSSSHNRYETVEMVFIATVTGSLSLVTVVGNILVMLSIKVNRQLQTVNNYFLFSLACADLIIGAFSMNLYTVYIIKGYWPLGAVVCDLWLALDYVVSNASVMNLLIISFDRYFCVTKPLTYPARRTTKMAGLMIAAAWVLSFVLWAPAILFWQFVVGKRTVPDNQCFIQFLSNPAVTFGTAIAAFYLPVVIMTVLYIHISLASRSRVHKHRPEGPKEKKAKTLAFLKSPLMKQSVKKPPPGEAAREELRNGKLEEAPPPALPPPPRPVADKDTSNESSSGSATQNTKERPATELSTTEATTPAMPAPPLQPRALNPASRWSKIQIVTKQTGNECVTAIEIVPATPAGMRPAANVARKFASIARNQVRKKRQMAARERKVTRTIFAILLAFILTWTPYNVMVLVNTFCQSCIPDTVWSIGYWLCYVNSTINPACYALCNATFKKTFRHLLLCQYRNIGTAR
CHO-K1 Ca ag: nonselective activator or artifact in parental CHO-K1 cells; Fluo-8 calcium fluorescence; scaled to maximal ATP response, vehicle zero; activation, % at 3 µM; 0.48% of 360,000 active; in the data active = activation above about 15%;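 also: untransfected CHO-K1 host cells lacking M1 receptor as counterscreen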
M4 antag: blocks acetylcholine activation of human M4 receptor. P08173. CHO-hM4 cells, ACh EC80, Fluo-8 calcium fluorescence. inhibition, % at 3 µM. 0.73% of 360,000 active;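 active = inhibition above its plate's cutoff, the mean inhibition of sample wells plus 3 SD, cut at about 27% in these data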;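 also: 0% = acetylcholine EC80 with DMSO and 100% = DMSO without agonist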
CHRM4 agonist: agonists of human muscarinic M4 receptor (CHRM4). P08173. CHO-K1 hM4/Gqi5, Fluo-8 calcium fluorescence; vehicle 0%, full acetylcholine response 100%. activation, % at 3 µM. 0.14% of 360,000 active;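 active = activation above the run mean over all test wells plus 3 SD, cut at about 32% in these data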;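 also: peak over basal fluorescence ratio per well then scaled between controls; 0% = DMSO wells and 100% = acetylcholine at EC100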
CHO-K1 Ca PAM: nonselective activator or artifact in parental CHO-K1 calcium assay. AID 602247. 0.02% of 360,000 active. activation, % at 3 µM. ATP EC20, Fluo-8 calcium fluorescence; 0% at ATP EC20, 100% at ATP max;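 active = activation above the run cutoff, the mean activation of all test compounds plus 3 SD, cut at about 40% in these data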;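 also: peak over basal fluorescence ratio in a 140 s read after ATP addition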
CHO-K1 Ca antag: M1 antagonist counterscreen hit in parental CHO-K1 cells; AID 602250; 0.6% of 360,000 active; inhibition, % at 3 µM; ATP-induced calcium, Fluo-8 fluorescence;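 active = inhibition above a per-plate cutoff, the plate's mean sample inhibition plus 3 SD, cut at about 24% in these data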;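 also: 0% = DMSO plus EC80 ATP and 100% = DMSO alone without ATP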
Active calls of the source: *. Most compounds without a hit are left out; they make up all but 2% or so of the library.

SMILES	M4 PAM	CHO-K1 Ca ag	M4 antag	CHRM4 agonist	CHO-K1 Ca PAM	CHO-K1 Ca antag
COc1ccc(CCN2C(=O)NC(NC(C)=O)(C(F)(F)F)C2=O)cc1OC (stereo not drawn)	-1	1	3	1	24	-13
C=C1CCC[C@]2(C)C[C@H]3OC(=O)C(CNCC(C)C)[C@H]3CC12 (stereo partly drawn)	1	0	11	0	2	-9
O=C(COC(=O)c1ccccn1)NC12CC3CC(CC(C3)C1)C2	11	0	30*	1	-5	19
CN(CC(=O)Nc1nc2ccc(F)cc2s1)S(=O)(=O)c1ccc(Cl)cc1	-11	5	7	11	10	7
Cc1sc2nc(CN3CCCC3)nc(N3CCC(C(N)=O)CC3)c2c1C	31*	1	22	4	15	-4
O=C(NC(=S)NCCC1=CCCCC1)c1cncc(Br)c1	-7	16*	-8	-2	13	-8
COc1ccc(N2Cc3ccc(OC)c(OC)c3C2=O)cc1	-18	0	60*	0	-4	7
COc1ccc(CCN(C)CC(O)COC(c2ccc(F)cc2)c2ccc(F)cc2)cc1OC (stereo not drawn)	-8	4	-6	11	-3	-2
CCCCN(C(=O)c1ccc2c(c1)OCO2)c1c(N)n(CCCC)c(=O)[nH]c1=O	6	2	9	1	3	1
CCn1cnc2sc(C(=O)Oc3cccc(C)c3)c(C)c2c1=O	8	15*	-4	2	17	3
COc1ccc(OC)c2sc(N3CCN(c4ccccc4)CC3)nc12	1	0	-4	0	-5	28*
CCOc1ccccc1C1C(C#N)=C(N)Oc2cc(C)n(Cc3ccccn3)c(=O)c21 (stereo not drawn)	10	-1	4	0	-7	32*
CC(=O)c1ccc(NS(=O)(=O)c2cccc(C(=O)Nc3ccccc3C(=O)O)c2)cc1	14*	-1	-21	-1	16	-9
O=C(Cn1cnc2c(nnn2Cc2ccc(Cl)cc2)c1=O)c1ccccc1	-5	0	-3	1	-12	16
CCN1CC=C2C(C1)C(c1ccc(Cl)s1)C(C#N)=C(N)C2(C#N)C#N (stereo not drawn)	6	4	6	2	3	-2
CCc1nc(SCC(=O)Nc2nc3c(s2)CCCC3)c2ccccc2n1	13	0	2	2	11	-4
CCCC(=O)Nc1ccccc1-c1nnc(SC)[nH]c1=O	0	0	-4	0	5	28*
CC(OC(=O)CCCOc1ccccc1)C(=O)NC(N)=O (stereo not drawn)	-6	0	1	-1	-5	28*
N#Cc1cccc(NC(=O)COc2ccc(-n3ccnc3)cc2)c1	-14	5	26	17	-4	1
O=C(c1ccc(NC2=NC3CS(=O)(=O)CC3S2)cc1)N(CCO)Cc1ccccc1 (stereo not drawn)	3	0	-6	1	-2	36*
CNC[C@@H]1Oc2cc(Br)ccc2S(=O)(=O)N([C@@H](C)CO)C[C@@H]1C	-13	0	48*	1	9	-15
CN1CC(=O)N2C(c3ccc(Cl)cc3)c3[nH]c4ccccc4c3C[C@H]2C1=O (stereo partly drawn)	-7	24*	-2	13	19	9
COc1cccc(/C=C2\C(=O)C(=O)c3ccccc32)c1	-2	0	31*	1	-4	-2
Cc1cccc(Nc2ncnc3c2cnn3C)c1	3	0	-7	1	-10	29*
CN(C)CC1CC/C(=C\c2ccc(O)cc2)C1=O (stereo not drawn)	-3	3	39*	8	12	1
SMILES	M4 PAM	CHO-K1 Ca ag	M4 antag	CHRM4 agonist	CHO-K1 Ca PAM	CHO-K1 Ca antag
CCOC(=O)C1CCN(C(=O)Cn2nc(C)n3c(cc4cc(C)ccc43)c2=O)CC1	7	0	-8	2	-1	1
COc1ccc(C(=O)/C=C/C(=O)N(CC(=O)NC2CCCCC2)Cc2cccs2)c(O)c1	-18	9	34*	16	16	2
CCOCCCNc1nc2c(c(=O)[nH]c(=O)n2C)n1CCCc1ccccc1	-1	0	8	0	-8	26*
COc1ccc(C(N)c2csc(Nc3cc(Oc4ccccc4)ncn3)n2)cc1 (stereo not drawn)	-14	11	41*	29	16	-7
COc1ccc(-c2cn3cccnc3n2)cc1NC(=O)C1CC1	9	-1	26*	1	7	-3
O=c1oc2ccc3ccccc3c2cc1-c1nnc(-c2ccccc2)o1	0	0	6	0	-3	3
CCc1c(C)sc(NC(=O)C2CC2c2ccccc2)c1C(N)=O (stereo not drawn)	5	0	27*	1	15	-22
COc1ccc(/C=N/NC(=O)c2ccc3ccccc3c2)cc1OS(=O)(=O)c1ccc(NC(C)=O)cc1	-17	2	28*	16	-2	0
CCOC(=O)N1CCN(C(=O)c2ccc(S(=O)(=O)Nc3ccc(C)cc3)cc2)CC1	-3	6	10	9	-2	-3
O=[N+]([O-])c1ccc(-c2ccc(/C=N/Nc3nc(NCc4ccccc4)nc(N4CCOCC4)n3)o2)cc1	1	18*	3	4	14	24*
O=c1[nH]c(=S)n(C2CCCCC2)c(O)c1C=NCCN1CCOCC1	6	3	-1	1	8	-5
COc1ccc(C2NC(=O)C(C#N)=C(S)N2c2ccc(C)cc2)cc1OC (stereo not drawn)	9	1	1	1	14	-12
CCN(CC)CCOC(=O)c1ccc(NC(=O)C2(c3ccccc3)CCCC2)cc1	-13	2	21	3	19	-1
Cc1ccc(NC(=O)C2=COCCO2)cc1S(=O)(=O)N1CCOCC1	-5	0	3	1	-14	-1
CC(C)NC(=O)N(O)C1N(C(C)C)C(=O)N(Cc2ccc3c(c2)OCO3)C1(C)C (stereo not drawn)	-22	6	30*	14	6	-10
O=C(CSc1ncnc2c1cnn2-c1ccc(F)cc1)NCC1CCCO1 (stereo not drawn)	-4	3	3	1	-2	-2
CCN1CCCC(OC(=O)C(c2ccccc2)c2ccccc2)C1 (stereo not drawn)	-17	2	32*	1	26	-10
O=C(Nc1nccs1)c1sc2ccccc2c1Cl	18	1	-11	5	-5	20
Cc1cccc(N2CCN(C(=O)c3ccc(NS(=O)(=O)c4c(C)noc4C)cc3)CC2)c1C	-2	0	-6	7	7	2
CCc1nc2ccc(C(=O)Nc3cc(-c4ccccc4)ccc3OC)cn2c1N(C=O)CCC(C)C	6	1	-5	1	13	-9
Cc1ccccc1NC(=O)CSC(N)=O	2	1	-8	2	15	-11
Brc1ccc(-c2nnc3c4ccccc4nc(N4CCOCC4)n23)cc1	40*	0	1	1	10	-1
